Measured values from PubChem BioAssay (EPA / NIEHS).
Records with an inconclusive call do not appear. Activity calls are given as the source filed them. The calls were made as follows: active = hit-call score of the fitted dose curve at least 0.9, where 1 is the maximum; inconclusive = response in the unintended direction; inactive = score below 0.9.

Each compound was assayed on Broad substrate specificity ATP-binding cassette transporter ABCG2 (Homo sapiens) (UniProt Q9UNQ0) (assay: CLD_ABCG2_24hr: CellzDirect (CLD) Gene Expression Assay for ABC Transporter (ABCG2) at 24 hours (AID 2283685)).
Broad substrate specificity ATP-binding cassette transporter ABCG2 (Homo sapiens), sequence (Q9UNQ0 whole entry, looked up): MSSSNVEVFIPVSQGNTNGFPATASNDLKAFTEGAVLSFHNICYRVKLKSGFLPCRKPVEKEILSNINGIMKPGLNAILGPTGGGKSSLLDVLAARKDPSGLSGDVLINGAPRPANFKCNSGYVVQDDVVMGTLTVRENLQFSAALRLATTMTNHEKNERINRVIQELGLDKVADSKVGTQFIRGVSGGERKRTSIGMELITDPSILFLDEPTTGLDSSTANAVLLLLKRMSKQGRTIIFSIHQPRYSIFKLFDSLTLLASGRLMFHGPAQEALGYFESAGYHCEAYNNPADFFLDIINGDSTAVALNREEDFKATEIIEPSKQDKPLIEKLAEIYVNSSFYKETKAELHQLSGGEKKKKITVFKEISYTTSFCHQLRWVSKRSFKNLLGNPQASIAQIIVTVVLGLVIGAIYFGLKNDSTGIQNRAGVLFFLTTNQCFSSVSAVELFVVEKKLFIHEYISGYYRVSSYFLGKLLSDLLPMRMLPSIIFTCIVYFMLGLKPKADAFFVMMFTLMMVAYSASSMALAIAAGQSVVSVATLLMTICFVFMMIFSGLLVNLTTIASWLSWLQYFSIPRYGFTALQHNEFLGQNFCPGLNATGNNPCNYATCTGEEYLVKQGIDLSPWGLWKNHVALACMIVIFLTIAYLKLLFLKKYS
Procedure: CLD_24hr is a cell-based, multiplexed-readout assay that uses hepatocyte, a human liver primary cell, with measurements taken at 24 hours after chemical dosing in a 96-well plate.CLD_ABCG2_24hr is one of 16 assay component(s) measured or calculated from the CLD_24hr assay. It is designed to make measurements of mRNA induction, a form of inducible reporter, as detected with chemiluminescence signals by Quantitative Nuclease Protection Assay (qNPA) technology.Data from the assay component CLD_ABCG2_24hr was analyzed at the endpoint, CLD_ABCG2_24hr, in the positive analysis fitting direction relative to DMSO as the negative control and baseline of activity. Using a type of inducible reporter, gain-of-signal activity can be used to understand changes in the reporter gene as they relate to the gene ABCG2. Furthermore, this assay endpoint can be referred to as a primary readout. To generalize the intended target to other relatable targets, this assay endpoint is annotated to the transporter intended target family, where subfamily is ABC transporter.
Human hepatocyte cultures were treated daily for two consecutive days with fresh dosing solutions containing appropriate concentrations of the 320 ToxCast chemicals (chemical identities were blinded to CellzDirect and other ToxCast collaborators), vehicle control (0.2% DMSO), and positive control inducers as summarized in Table 1. Due to the large number of treatment groups and chemicals examined, the ToxCast chemicals were divided into two groups (spanning two independent cultures of hepatocytes from separate donor preparations (Hu778: ToxCast plates 1 and 2; Hu776: ToxCast plates 3 and 4). Each preparation of human hepatocyte cultures was treated with respective vehicle control, medium only control, set of six positive controls/reference chemicals for the five hepatic receptor pathways, and a subset of eight of the ToxCast chemicals (indoxacarb, pyrithiobac-sodium, norflurazon, cyhalofop-butyl, methomyl, thiram, acetochlor, and propiconazole). These replicate data, coupled with internal replicates designed within the blinded ToxCast chemical library, provided additional data to evaluate interindividual differences between hepatocyte preparations and their potential impact on chemical profiles.Cell morphology and integrity were evaluated using phase-contrast microscopy as an indicator of hepatocyte cell health (Tyson & Green, 1987). Cultures for each treatment group (i.e., media, vehicle [0.2% DMSO], positive control inducers [multiple concentrations], and the ToxCast chemicals [multiple concentrations]) were observed and cell morphology was assessed relative to vehicle control cultures at each harvest time point (0, 6, 24, or 48 h). […] Images were evaluated at the conclusion of the study to assess changes in cell integrity and account for the effects of chemical exposure on uncharacteristic changes in concentration-dependent gene expression profiles. The results from these determinations of apparent cytotoxicity were annotated (yes/no) alongside the corresponding qNPA data for reference.At the conclusion of each treatment period, hepatocyte cultures (96-well) were washed with 1 volume of HBSS, lysed by addition of 25 ul ArrayPlate lysis buffer (HTG, Tucson, AZ), and 70 ul/well of Denaturation Oil, denatured by incubation at 95C for 10 min, and frozen at approximately -70C until analysis by nuclease protection assay (qNPA) (Roberts et al., 2007). For qNPA analysis, cell lysates were thawed at 50C for approximately 30 min, qNPA probes were added, and samples were incubated at 95C for 10 min to begin the detection process by denaturing the target RNA, dissociating the duplexes and secondary structure hybridization. At the conclusion of the hybridization period, S1 nuclease reagent was added to each sample to digest all nonprotected nucleotides at 50C for 60-90 min. […]

Row | Compound | outcome
1 | COCCO | inactive
2 | S=C([S-])NCCNC(=S)[S-].[Mn+2] | inactive
3 | CCCCOC(=O)C(C)Oc1ccc(Oc2ccc(C(F)(F)F)cn2)cc1 (stereo not given) | inactive
4 | O=C(O)C1(C(=O)Nc2ccc(Cl)cc2Cl)CC1 | inactive
5 | CCC(O)=C1C(=O)CC(C(=O)O)CC1=O (stereo not given) | inactive
6 | CCOC(=O)NCCOc1ccc(Oc2ccccc2)cc1 | inactive
7 | CCOC(=O)C(C)Oc1ccc(Oc2nc3ccc(Cl)cc3o2)cc1 (stereo not given) | inactive
8 | CSC(=O)c1cccc2nnsc12 | inactive
9 | S=C(S)NCCNC(=S)S.[Mn+2].[S-]C([S-])=NCCN=C([S-])[S-].[Zn+2] | inactive
10 | CCCCCCC(C)OC(=O)COc1nc(F)c(Cl)c(N)c1Cl (stereo not given) | inactive
11 | CCOC(=O)COc1cc(-n2ncc(C(F)(F)F)c(C)c2=O)c(F)cc1Cl | inactive
12 | CCOC(=O)[C@H](C)Oc1ccc(Oc2nc3ccc(Cl)cc3o2)cc1 | inactive
13 | Cc1nn(C)c(Oc2ccccc2)c1C=NOCc1ccc(C(=O)OC(C)(C)C)cc1 | inactive
14 | O=C(Nc1ccc([N+](=O)[O-])cc1Cl)c1cc(Cl)ccc1O | inactive
15 | CCCOC(=O)c1ccc(C(=O)OCCC)nc1 | inactive
16 | CCCCOC(=O)[C@@H](C)Oc1ccc(Oc2ccc(C(F)(F)F)cn2)cc1 | inactive
17 | COC(=O)c1ccc(I)cc1S(=O)(=O)NC(=O)Nc1nc(C)nc(OC)n1 | inactive
18 | CCCN(CCC)C(=O)SCC | inactive
19 | COC(=O)CSc1cc(N=c2sc(=O)n3n2CCCC3)c(F)cc1Cl | inactive
20 | OB(O)O | inactive
21 | CCSC(=O)N(CC(C)C)CC(C)C | inactive
22 | COc1c(Cl)ccc(Cl)c1C(=O)O | inactive
23 | CCC(C)OC(=O)N1CCCCC1CCO (stereo not given) | inactive
24 | CC(C)(c1ccc(O)cc1)c1ccc(O)cc1 | inactive
25 | C=CCOC(Cn1ccnc1)c1ccc(Cl)cc1Cl (stereo not given) | inactive
26 | CC(C)(C)[C@@H](O)[C@@H](Cc1ccc(Cl)cc1)n1cncn1 | inactive
27 | CCCN(CCC)c1c([N+](=O)[O-])cc(C(F)(F)F)c(N)c1[N+](=O)[O-] | inactive
28 | C#CCOC(=O)[C@@H](C)Oc1ccc(Oc2ncc(Cl)cc2F)cc1 | inactive
29 | CCCOC(=O)NCCCN(C)C | inactive
30 | N#CSCSc1nc2ccccc2s1 | inactive
